In PubChem BioAssay (Tox21):
Results filed as inconclusive are left out. Activity calls are given as the source filed them. Unless noted, the call rests on the fitted dose curve.

Key:
[1] = Nuclear factor erythroid 2-related factor 2/antioxidant responsive element (Nrf2/ARE) small molecule agonists: qHTS cell viability counter screen in human keratinocytes (AID 1919968; active means well fitted curve in the direction sought with a large enough effect in the repeat runs; an effect the other way counts as inactive or inconclusive; further: nearly all actives have a fitted effect of over 55% in size)
Summary of the method: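 In human HaCaT keratinocytes stably expressing an ARE-driven luciferase, compound exposure lasted 23 h at 37 C under 5% CO2. Viable cells are quantified with a protease-based fluorogenic reagent (CellTiter-Fluor) read 1 h after addition.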

[2] = Nuclear factor erythroid 2-related factor 2/antioxidant responsive element (Nrf2/ARE) small molecule agonists: luciferase reporter gene qHTS assay in human keratinocytes (AID 1919969); further: nearly all actives have a fitted effect of over 35% in size; further: potency means the concentration at half of the fitted maximal effect
[3] = target: Gonadotropin-releasing hormone receptor (Homo sapiens) (UniProt P30968); assay: Human gonadotropin-releasing hormone receptor (GnRHR) small molecule agonists, calcium flux assay in GnRHR-HEK293 cells (AID 1920063); further: nearly all actives have a fitted effect of over 35% in size
Gonadotropin-releasing hormone receptor (Homo sapiens), sequence (P30968 whole entry, looked up): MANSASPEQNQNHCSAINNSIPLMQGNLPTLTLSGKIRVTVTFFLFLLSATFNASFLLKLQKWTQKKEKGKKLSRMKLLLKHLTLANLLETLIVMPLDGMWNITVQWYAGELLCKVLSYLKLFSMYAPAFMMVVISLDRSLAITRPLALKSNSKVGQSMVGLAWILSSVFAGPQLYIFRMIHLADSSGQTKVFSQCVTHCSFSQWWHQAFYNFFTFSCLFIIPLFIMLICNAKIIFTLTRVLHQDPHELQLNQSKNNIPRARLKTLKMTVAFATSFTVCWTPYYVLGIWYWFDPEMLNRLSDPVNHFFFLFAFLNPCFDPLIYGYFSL
Summary of the method: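 Intracellular calcium rise is the read-out: engineered human GnRHR HEK293 cells, dye-loaded, are exposed to DMSO-dissolved compounds and fluorescence at Ex/Em 480/540 is tracked for 3 min.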

[4] = target: KiSS-1 receptor (Homo sapiens) (UniProt Q969F8); assay: Human kisspeptin (KISS1R) small molecule agonists, calcium flux assay in KISS1R-HEK293 cells (AID 1920064; active means well fitted curve in the direction sought with a large enough effect in the repeat runs; an effect the other way counts as inactive or inconclusive)
KiSS-1 receptor (Homo sapiens), sequence (Q969F8 whole entry, looked up): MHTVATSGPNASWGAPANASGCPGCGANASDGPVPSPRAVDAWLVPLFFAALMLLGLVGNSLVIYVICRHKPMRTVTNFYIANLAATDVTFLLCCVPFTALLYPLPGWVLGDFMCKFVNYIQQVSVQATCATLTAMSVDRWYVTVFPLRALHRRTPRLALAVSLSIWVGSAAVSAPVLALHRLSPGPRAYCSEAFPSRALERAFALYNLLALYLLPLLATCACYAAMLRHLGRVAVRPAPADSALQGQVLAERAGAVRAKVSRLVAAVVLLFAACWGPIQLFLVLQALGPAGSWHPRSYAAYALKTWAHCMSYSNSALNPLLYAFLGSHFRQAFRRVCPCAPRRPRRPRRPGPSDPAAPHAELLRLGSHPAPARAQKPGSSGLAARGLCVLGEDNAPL
Summary of the method: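 Concentration-response testing used 15 concentrations in triplicate on human KISS1R-expressing HEK293 cells. Calcium-dependent fluorescence (Ex/Em 480/540) was followed kinetically for 3 min after compound transfer.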

[5] = G protein-coupled receptor (GPCR) small molecule agonists, calcium flux assay: HEK293 wild type cell line counter screen (AID 1920065)
Summary of the method: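 Fluorescence intensity signals activation. After overnight (18 h) culture and a 1 h calcium dye load at 37 C, compounds are added by pin tool and the plate read at 480/540 nm for 3 min in 1 s steps.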

[6] = p53 small molecule agonists, cell-based qHTS assay with human liver microsomes: qHTS cell viability counter screen (AID 1963579); further: nearly all actives have a fitted effect of over 45% in size
Summary of the method: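 Tox21 library compounds, delivered from DMSO stocks, were tested on p53RE-bla cells together with 0.5 mg/mL human liver microsomes and 0.5 mg/mL NADPH (final) over 16 h at 37 C; CellTiter-Glo luminescence served as the cytotoxicity measure.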

[7] = p53 small molecule agonists, cell-based qHTS assay: qHTS cell viability counter screen (AID 1963581); further: nearly all actives have a fitted effect of over 45% in size
Summary of the method: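 Luminescence from CellTiter-Glo, reflecting ATP content, serves as the cytotoxicity measure; it is taken after the 2 h reporter substrate step in HCT-116 p53RE-bla cells dosed for 16 h at 37 C.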

[8] = target: 5-hydroxytryptamine receptor 2A (Homo sapiens) (UniProt P28223); assay: 5-hydroxytryptamine receptor 2A (HTR2A) small molecule antagonists, cell-based qHTS assay (AID 1963586); further: nearly all actives have a fitted effect of over 45% in size
5-hydroxytryptamine receptor 2A (Homo sapiens), sequence (P28223 whole entry, looked up): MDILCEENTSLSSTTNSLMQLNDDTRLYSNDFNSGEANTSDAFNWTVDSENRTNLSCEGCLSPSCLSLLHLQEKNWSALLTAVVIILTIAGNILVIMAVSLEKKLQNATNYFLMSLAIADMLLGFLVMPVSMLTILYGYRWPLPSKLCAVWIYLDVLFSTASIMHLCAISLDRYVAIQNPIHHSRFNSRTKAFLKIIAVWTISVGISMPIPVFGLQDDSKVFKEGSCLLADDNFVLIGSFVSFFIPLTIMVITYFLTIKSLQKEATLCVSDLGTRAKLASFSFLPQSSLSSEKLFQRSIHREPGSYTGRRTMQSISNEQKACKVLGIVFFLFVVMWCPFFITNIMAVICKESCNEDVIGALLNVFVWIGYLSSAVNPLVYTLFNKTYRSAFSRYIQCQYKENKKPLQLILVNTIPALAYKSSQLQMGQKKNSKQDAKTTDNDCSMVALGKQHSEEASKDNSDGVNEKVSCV
Summary of the method: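 CHO cells stably expressing human HTR2A were plated for 18 h at 37 C, then loaded with calcium dye for 1 h. Compounds were preincubated 5 min at room temperature before DOI (4 nM solution) was added. Kinetic fluorescence was read for 3 min.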

[9] = target: 5-hydroxytryptamine receptor 2A (Homo sapiens) (UniProt P28223); assay: 5-hydroxytryptamine receptor 2A (HTR2A) small molecule agonists, cell-based qHTS assay (AID 1963587); further: nearly all actives have a fitted effect of over 30% in size
Summary of the method: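 HTR2A-CHO cells, plated 18 h at 37 C/5% CO2, dye-loaded 1 h at 37 C; compounds in DMSO added by pin tool (agonist mode). Intracellular calcium flux read as kinetic fluorescence on FDSS over 2 min at 1 s intervals.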

[10] = target: Muscarinic acetylcholine receptor M1 (Homo sapiens) (UniProt P11229); assay: Cholinergic receptor muscarinic 1 (CHRM1) small molecule antagonists, cell-based qHTS assay (AID 1963588); further: nearly all actives have a fitted effect of over 40% in size
Muscarinic acetylcholine receptor M1 (Homo sapiens), sequence (P11229 whole entry, looked up): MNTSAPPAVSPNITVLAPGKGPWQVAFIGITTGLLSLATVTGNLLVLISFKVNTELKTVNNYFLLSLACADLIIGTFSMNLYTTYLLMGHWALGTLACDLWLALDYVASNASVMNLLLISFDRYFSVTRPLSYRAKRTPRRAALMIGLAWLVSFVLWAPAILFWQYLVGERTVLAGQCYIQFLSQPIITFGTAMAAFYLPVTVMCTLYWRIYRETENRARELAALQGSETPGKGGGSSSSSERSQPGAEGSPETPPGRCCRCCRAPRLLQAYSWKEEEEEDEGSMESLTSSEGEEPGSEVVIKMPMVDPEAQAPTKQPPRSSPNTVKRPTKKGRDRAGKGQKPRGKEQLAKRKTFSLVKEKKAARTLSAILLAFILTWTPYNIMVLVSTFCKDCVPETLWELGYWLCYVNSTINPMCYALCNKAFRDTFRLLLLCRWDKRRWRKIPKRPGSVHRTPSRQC
Summary of the method: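 Compounds were tested at 15 concentrations in three independent runs. Dye-loaded CHRM1-CHO cells were exposed 5 min at room temperature before stimulation by acetylcholine added at 50nM. Intracellular calcium was read kinetically on FDSS for 3 min.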

[11] = cAMP Responsive Elements (CRE) small molecule agonists, cell-based qHTS assay (AID 1963590)
Summary of the method: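 Compound exposure lasted 3 h at 37 C/5% CO2 in CRE-bla HEK 293T cells grown in assay medium with 10% dialyzed FBS and 25 mM HEPES. Reporter signal came from LiveBLAzer B/G FRET substrate, 2 h, room temperature.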

[12] = cAMP Responsive Elements (CRE) small molecule antagonists, cell-based qHTS assay (AID 1963591; active means well fitted inhibition curve with a large enough effect in the signal ratio in the repeat runs, not every such curve was filed as active; the % refers to the signal ratio)
Summary of the method: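 Stimulation used NKH477 at a final 0.25 uM for 3 h in compound-treated CRE-bla HEK293T cells, seeded 18 h beforehand. Reporter activity was measured with LiveBLAzer B/G FRET substrate after 2 h at room temperature.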

[13] = target: Beta-2 adrenergic receptor (Homo sapiens) (UniProt P07550); assay: Adrenergic beta2 receptor (ADRB2) small molecule antagonists, cell-based qHTS assay (AID 1963592); further: series mostly up to about 92 µM; nearly all actives have a fitted effect of over 50% in size
Beta-2 adrenergic receptor (Homo sapiens), sequence (P07550 whole entry, looked up): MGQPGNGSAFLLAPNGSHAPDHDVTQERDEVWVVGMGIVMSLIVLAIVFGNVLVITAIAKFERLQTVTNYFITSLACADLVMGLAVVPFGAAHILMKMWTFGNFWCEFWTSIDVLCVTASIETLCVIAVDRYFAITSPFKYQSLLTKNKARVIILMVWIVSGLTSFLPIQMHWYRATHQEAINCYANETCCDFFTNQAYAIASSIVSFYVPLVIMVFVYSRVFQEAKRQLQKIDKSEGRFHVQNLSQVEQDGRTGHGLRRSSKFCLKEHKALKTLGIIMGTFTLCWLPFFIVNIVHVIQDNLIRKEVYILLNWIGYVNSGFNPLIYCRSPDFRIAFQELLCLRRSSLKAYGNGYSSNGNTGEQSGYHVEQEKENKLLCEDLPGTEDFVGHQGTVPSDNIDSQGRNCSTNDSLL
Summary of the method: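 Assay format: CHO-ADRB2 cells, 18-20hr seeding at 37C/5% CO2, then compound plus 1nM isoproterenol agonist mix for 0.5hr RT. Homogeneous time-resolved fluorescence cAMP detection after 1hr, expressed as 665/615 nm ratio.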

[14] = target: Beta-2 adrenergic receptor (Homo sapiens) (UniProt P07550); assay: Adrenergic beta2 receptor (ADRB2) small molecule agonists, cell-based qHTS assay (AID 1963593);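 further: CHO cells stably overexpressing human ADRB2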
Summary of the method: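 CHO cells stably over-expressing ADRB2 were plated overnight at 37C, then dosed with compounds plus a stimulation mix containing 100uM IBMX and 25uM Ro-20-1724 for 0.5hr at room temperature. cAMP was measured by HTRF competition, 1hr.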

[15] = target: D(2) dopamine receptor (Homo sapiens) (UniProt P14416); assay: Dopamine D2 receptor (DRD2) small molecule agonists, cell-based qHTS assay (AID 1963594); further: nearly all actives have a fitted effect of over 35% in size
D(2) dopamine receptor (Homo sapiens), sequence (P14416 whole entry, looked up): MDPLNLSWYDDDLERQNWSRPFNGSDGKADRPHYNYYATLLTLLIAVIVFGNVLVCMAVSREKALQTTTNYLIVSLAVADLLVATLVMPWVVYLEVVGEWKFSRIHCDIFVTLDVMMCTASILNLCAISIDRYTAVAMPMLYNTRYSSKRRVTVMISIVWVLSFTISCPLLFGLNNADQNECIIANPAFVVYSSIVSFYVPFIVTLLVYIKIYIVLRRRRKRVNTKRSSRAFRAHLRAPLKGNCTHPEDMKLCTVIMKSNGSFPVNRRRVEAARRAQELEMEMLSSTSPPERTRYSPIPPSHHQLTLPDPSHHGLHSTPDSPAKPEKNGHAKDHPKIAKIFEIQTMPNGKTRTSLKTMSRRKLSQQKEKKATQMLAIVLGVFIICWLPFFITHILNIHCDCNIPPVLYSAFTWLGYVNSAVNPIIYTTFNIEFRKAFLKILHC
Summary of the method: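 HEK293 cells stably expressing DRD2 were cultured 24 h at 37 C, then given Ro20-1724 (0.1 mM final) and compounds for 10 min at room temperature. NKH477 (200nM) was then added for 30 min. cAMP was read by HTRF.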

[16] = target: Muscarinic acetylcholine receptor M1 (Homo sapiens) (UniProt P11229); assay: Cholinergic receptor muscarinic 1 (CHRM1) small molecule agonists, cell-based qHTS assay (AID 1963589); further: nearly all actives have a fitted effect of over 35% in size
Summary of the method: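 Fluorescent calcium dye reports M1 activation in stably transfected CHO cells. Compounds, 15 concentrations, added after 1 h dye loading at 37 C; kinetic reading at 1 sec intervals.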

[17] = target: D(2) dopamine receptor (Homo sapiens) (UniProt P14416); assay: Dopamine D2 receptor (DRD2) small molecule antagonists, cell-based qHTS assay (AID 1963595; active means well fitted inhibition curve with a large enough effect in the signal ratio in the repeat runs, with a control signal flat; the % refers to the signal ratio)
Summary of the method: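 Antagonist mode in DRD2-HEK293 cells: after compound addition with 0.1 mM Ro20-1724, cells received quinpirole (12 nM) and NKH477 (200 nM) for 30 min at room temperature; HTRF cAMP read after 1 h detection.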
On the % scale 0 is the no-effect control and ±100 the full control effect.

c1ccc2c(c1)CCCC2C1=NCCN1 (configuration not stated)
inactive: Potency [1] | Potency [2] | Potency [3] | Potency [4] | Potency [5] | Potency [6] | Potency [7] | Potency [8] | Potency [9] | Potency [10] | Potency [11] | Potency [12] | Potency [13] | Potency [14] | Potency [15]

NC(N)=NS(=O)(=O)c1ccc(N)cc1
inactive: Potency [1] | Potency [2] | Potency [3] | Potency [4] | Potency [5] | Potency [6] | Potency [7] | Potency [9] | Potency [10] | Potency [16] | Potency [12] | Potency [13] | Potency [15]

C=C(C)C(=O)OCCCCCCCCCCCCCCCCCC
inactive: activity change, negative = cytotoxicity [1] 0.16% [at 19 µM] | activity, positive = activation [2] -9.09% [at 19 µM] | activity change [3] 1.34% [at 11.8 µM, stronger effect = higher value] | activation [4] 1.35% [at 15.8 µM] | activation [5] 0.174% [at 11.8 µM] | activity change, negative = cytotoxicity [6] -5.03% [at 13.5 µM] | activity change, negative = cytotoxicity [7] -0.723% [at 13.5 µM] | activity, negative = inhibition [8] -3.48% [at 12.7 µM] | activation [9] -0.137% [at 15.9 µM] | activity, negative = inhibition [10] -12.8% [at 12.6 µM] | activation [16] 0.19% [at 15.8 µM] | activation [11] -2.05% [at 19 µM] | activity change, negative = inhibition [12] -19.6% [at 18.9 µM] | activation [14] -0.576% [at 19 µM] | activation [15] -1.1% [at 19 µM]

C=C(C)C(=O)OCC
inactive: Potency [1] | Potency [2] | Potency [3] | Potency [4] | Potency [5] | Potency [6] | Potency [8] | Potency [9] | Potency [10] | Potency [16] | Potency [12] | Potency [13] | Potency [15] | Potency [17]

CCCCCCCCCCCCCOC(=O)CCSCCC(=O)OCCCCCCCCCCCCC
inactive: activity change, negative = cytotoxicity [1] -1.71% [at 19 µM] | activity, positive = activation [2] 4.84% [at 19 µM] | activity change [3] 1.53% [at 11.8 µM, stronger effect = higher value] | activation [4] 1.75% [at 15.8 µM] | activation [5] -0.388% [at 11.8 µM] | activity change, negative = cytotoxicity [6] -3.75% [at 13.5 µM] | activity change, negative = cytotoxicity [7] -3.06% [at 13.5 µM] | activity, negative = inhibition [8] 1.85% [at 12.7 µM] | activity, negative = inhibition [10] 18% [at 12.6 µM] | activation [16] -0.105% [at 15.8 µM] | activation [11] -0.927% [at 19 µM] | activity change, negative = inhibition [12] -14% [at 18.9 µM] | activity change, negative = inhibition [13] -0.103% [at 19 µM] | activation [15] 5.42% [at 19 µM] | activity change, negative = inhibition [17] -7.07% [at 18.9 µM]

CN1C(CSCC(F)(F)F)Nc2cc(Cl)c(S(N)(=O)=O)cc2S1(=O)=O (configuration not stated)
inactive: Potency [1] | Potency [2] | Potency [3] | Potency [4] | Potency [5] | Potency [6] | Potency [9] | Potency [10] | Potency [16] | Potency [12] | Potency [13] | Potency [14] | Potency [15] | Potency [17]

CCOc1ccc2nc(S(N)(=O)=O)sc2c1
active: Potency [2] 6.68 µM
inactive: Potency [1] | Potency [3] | Potency [4] | Potency [5] | Potency [6] | Potency [7] | Potency [8] | Potency [10] | Potency [16] | Potency [11] | Potency [12] | Potency [13] | Potency [14] | Potency [15] | Potency [17]
